Experimental data reported in the supplement of paper PMC6555819.

Legend:
Test in all cases: PBM binding z-score (relative to random genomic background probes); higher = stronger binding; sequences stand for … in GC…GCGATTGACAGCGTAGAATGAAGG
[1] = system: FXR:RXRa (NR concentration 270 nM, RXRa partner concentration 90 nM)
Outline: (§1)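 Custom Agilent 4×180K protein-binding microarrays carried double-stranded probes. Their 34-nt variable regions held direct-repeat seeds, single-nucleotide variants, half-site ablations and random human genomic background sequences. Arrays were incubated 1 h with ligand-free nuclear receptor dimers in PBS pH 7.4, 2% milk, 0.02% Triton X-100, 1 mM DTT, 0.2 mg/mL BSA and 0.4 mg/ml salmon testes DNA. Antibodies against each partner (one per run) detected binding, and scanned fluorescence was regression-normalized. Binding z-scores use random background probes as reference.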

[2] = system: LXRa:RXRa (NR concentration 270 nM, RXRa partner concentration 90 nM)
Outline: as §1

[3] = system: LXRa homodimer (NR concentration 270 nM)
Outline: as §1

[4] = system: LXRb:RXRa (NR concentration 270 nM, RXRa partner concentration 90 nM)
Outline: as §1

[5] = system: LXRb homodimer (NR concentration 270 nM)
Outline: as §1

[6] = system: PPARa:RXRa (NR concentration 270 nM, RXRa partner concentration 90 nM)
Outline: as §1

[7] = system: PPARg:RXRa (NR concentration 180 nM, RXRa partner concentration 90 nM)
Outline: as §1

[8] = system: PPARg:RXRa 270nM:90nM, anti-RXR (NR concentration 270 nM, RXRa partner concentration 90 nM)
Outline: as §1

[9] = system: PPARg:RXRa 30nM:10nM, anti-RXR (NR concentration 30 nM, RXRa partner concentration 10 nM)
Outline: as §1

[10] = system: PPARg:RXRa 90nM:30nM, anti-RXR (NR concentration 90 nM, RXRa partner concentration 30 nM)
Outline: as §1

[11] = system: PPARg:RXRa DBDmut IVT, anti-RXR (DBD mutation: RXRa K156A/R161A, NR concentration 270 nM, RXRa partner concentration 90 nM)
Outline: as §1

[12] = system: PPARg:RXRa IVT, anti-PPARg (NR concentration 270 nM, RXRa partner concentration 90 nM)
Outline: as §1

[13] = system: PPARg DBDmut:RXRa IVT, anti-PPARg (DBD mutation: PPARg1 K132A/R137A, NR concentration 270 nM, RXRa partner concentration 90 nM)
Outline: as §1

[14] = system: PPARg DBDmut IVT, anti-PPARg (DBD mutation: PPARg1 K132A/R137A, NR concentration 270 nM)
Outline: as §1

[15] = system: PPARg homodimer (NR concentration 180 nM)
Outline: as §1

[16] = system: PXR:RXRa (NR concentration 270 nM, RXRa partner concentration 90 nM)
Outline: as §1

[17] = system: PXR homodimer (NR concentration 270 nM)
Outline: as §1

[18] = system: RARa:RXR (NR concentration 270 nM, RXRa partner concentration 90 nM)
Outline: as §1

[19] = system: RARa homodimer (NR concentration 270 nM)
Outline: as §1

[20] = system: RARb:RXRa (NR concentration 270 nM, RXRa partner concentration 90 nM)
Outline: as §1

Row | Sequence | PBM binding z-score [1] | PBM binding z-score [2] | PBM binding z-score [3] | PBM binding z-score [4] | PBM binding z-score [5] | PBM binding z-score [6] | PBM binding z-score [7] | PBM binding z-score [8] | PBM binding z-score [9] | PBM binding z-score [10] | PBM binding z-score [11] | PBM binding z-score [12] | PBM binding z-score [13] | PBM binding z-score [14] | PBM binding z-score [15] | PBM binding z-score [16] | PBM binding z-score [17] | PBM binding z-score [18] | PBM binding z-score [19] | PBM binding z-score [20]
1 | TAGCCTAGGTCATGCGGGCAAGTATAGTGTCGGC | 4.44 | 3.3 | 0.517 | 1.94 | -0.137 | 3.73 | 2.32 | 2.59 | 0.322 | 1.54 | 1.66 | 3.02 | 0.235 | -0.248 | 1.39 | 1.45 | -0.333 | 2.21 | 0.228 | 3.83
2 | TAGCCTAGGTCATGGACCAGTATACCACGCGAAC | 4.39 | 3.44 | 0.268 | 2.46 | -0.208 | 4.18 | 3.5 | 3.32 | 0.758 | 2.23 | 1.67 | 3.14 | 0.484 | 0.282 | 1.64 | 1.69 | -0.467 | 2.85 | -0.128 | 3.77
3 | ATCTCTAGGTAACACGTTCAGTGAAAGAGAGGAC | 0.359 | 0.232 | 0.454 | 0.113 | 0.898 | 0.511 | 0.99 | 1.06 | 0.213 | 0.803 | 3.45 | 3.05 | 1.75 | 1.04 | 0.135 | 0.0713 | 0.206 | 0.208 | 0.489 | 0.552
4 | ACTAGCAGGCCAAGTTTGGATCACTCAAACAAAG | -0.476 | -0.653 | -0.239 | -0.541 | -0.521 | -0.385 | 0.154 | -0.662 | -0.693 | -0.835 | 0.238 | 0.181 | -0.895 | -0.495 | -0.574 | -0.494 | -0.612 | -0.608 | -0.518 | 0.165
5 | TTACCAAGGTAAAGGTCGTTGATCCCTCTGTAGA | 3.54 | 3.56 | 0.635 | 2.91 | -0.332 | 4.13 | 6.84 | 7.33 | 5.9 | 7.74 | 0.8 | 3.8 | 1.13 | 0.564 | 1.72 | 2.59 | 0.148 | 2.98 | -0.24 | 2.14
6 | CGAACTAGGTCAAGGACGGTGAATCTCCGCACGC | 3.32 | 2.02 | 0.122 | 1.29 | -0.582 | 4.44 | 6.87 | 6.24 | 3.95 | 5.89 | 7.98 | 7.86 | 0.422 | -0.145 | 0.732 | 1.03 | -0.242 | 1.5 | -0.265 | 3.76
7 | ATATGTAGGTTATCGGTTCATTCAGTTTGCGCAT | 1.28 | 1.84 | 1.33 | 1.71 | 1.17 | 3.91 | 5.47 | 5.22 | 2.65 | 4.65 | 7.25 | 7.09 | 4.06 | 4.75 | 2.66 | 3.48 | 11.4 | 1.73 | 1.25 | 1.32
8 | CTACCAAGGTGAACAAGTTCGTTGATTACTATTC | 0.442 | 0.532 | 0.164 | 0.939 | -0.333 | 1.49 | 0.367 | 0.665 | -0.0232 | 0.145 | 2.33 | 2.42 | 0.0227 | 0.729 | 0.895 | 2.81 | 4.46 | 0.986 | 0.313 | 1.55
9 | CCGACTGGGGCAAAGGTTAGCATACTCAGTACGA | 0.945 | 0.762 | -0.315 | 1.27 | -1.29 | 4.88 | 10.7 | 8.69 | 9.08 | 9.54 | 4.94 | 4.9 | -0.151 | -1.37 | 1.58 | 1.47 | -0.542 | 2.78 | -0.0647 | 1.99
10 | AGAACGAGGGCACGCTGAGATGATAGCAGAGTAG | 0.695 | 0.423 | -0.425 | 0.0557 | -0.697 | 2.1 | 2.33 | 1.98 | 0.819 | 1.41 | 4.28 | 3.41 | 0.615 | 0.133 | 0.5 | 0.342 | -0.229 | 0.762 | -0.576 | 2.5
11 | CCAGACAGGTGAAATGTAACTCAGTCTGGTACGC | 0.0255 | -0.0223 | -0.367 | 0.217 | 0.0964 | 0.949 | 1.12 | 1.5 | 0.324 | 1.07 | 1.56 | 0.99 | -0.289 | -0.0118 | 0.686 | 0.0204 | -0.634 | 0.296 | 0.296 | 0.614
12 | CGTCCAAGGTCAGCAAGTCAGTGAAAGCGACGTG | 4.99 | 3.1 | -0.297 | 2.02 | -0.381 | 4.25 | 2.21 | 3.14 | 0.523 | 1.9 | 2.61 | 2.52 | -0.905 | -1.02 | 2.24 | 2.38 | 0.119 | 3.13 | 0.523 | 4.99
13 | GGAACGAGGGGAAGTTGATAGCAGAGTTTGATGG | 0.0996 | -0.26 | -0.307 | -0.0221 | -0.185 | 0.0181 | 0.515 | 0.29 | -0.0775 | 0.258 | 1.12 | 0.62 | 0.337 | 0.547 | 0.593 | 0.111 | 0.308 | -0.228 | 0.391 | 0.243
14 | ATCTCTAGGTAAAGAGAGTTCAGTGAATGCAAAT | 0.502 | 4.09 | 1.76 | 1.41 | 0.27 | 1.34 | 0.263 | 0.567 | 0.0587 | 0.356 | 2.17 | 1.38 | 0.459 | 0.197 | 0.502 | 3.71 | 3.18 | 0.79 | 0.685 | 1.16
